# According to PubChem BioAssay (EPA / NIEHS):
# Values joined by “and” are separate entries in the source; they are usually repeats but may differ in a detail not shown here. Equal values may be shown once. Some structures have more than one record in an assay (separate samples or runs), and their calls can disagree. Active and inactive are the calls of the source. The calls were made as follows: active = hit-call score of the fitted dose curve at least 0.9, where 1 is the maximum; inactive = score below 0.9.
# Read-out: CD40, CD40 (gene 958)
# Assay: BSK_LPS_CD40: BioMAP Diversity Plus: LPS Assay for CD40 Biomarker Activity (AID 2283076)
# Conditions: primary human HUVEC with PBMC; actives raise or lower the signal
# Description: BSK_LPS is a cell-based, multiplexed-readout assay that uses umbilical vein endothelium and peripheral blood mononuclear cells, a human vascular primary cell co-culture, with measurements taken at 24 hours after chemical dosing in a 96-well plate.BSK_LPS_CD40 is an assay component measured in the BSK_LPS assay. It measures CD40 antibody related to regulation of gene expression using ELISA technology.Data from the assay component BSK_LPS_CD40 was analyzed into 1 assay endpoint. This assay endpoint, BSK_LPS_CD40, was analyzed with bidirectional fitting relative to DMSO as the negative control and baseline of activity. Using a type of binding reporter, gain or loss-of-signal activity can be used to understand changes in the signaling as they relate to the gene CD40. Furthermore, this assay endpoint can be referred to as a primary readout, because this assay has produced multiple assay endpoints where this one serves a signaling function. To generalize the intended target to other relatable targets, this assay endpoint is annotated to the cytokine intended target family, where the subfamily is inflammatory factor.
# The levels of cell surface (or secreted, indicated by the prefix "s") biomarker endpoints were measured by ELISA. Overt cytotoxicity to cells in confluent adherent cultures (all systems other than the BT system) was assessed by measuring total protein levels using sulforhodamine B (SRB) staining in parallel cultures at the time of biomarker measurements, indicated as SRB endpoints. For proliferation assays for adherent cell types, individual cell types are cultured at sub-confluence and relative cell numbers quantified by SRB staining at time points optimized for each system (48 h: 3C and CASM3C systems; 72 h: BT and HDF3CGF systems; 96 h: SAg system). SRB was performed by staining cells with 0.1% SRB after fixation with 10% TCA and reading wells at 560 nm.Viability and proliferation of PBMC (T cells) was quantified by Alamar Blue reduction for the SAg and BT systems. For PBMC viability (referred to as PBMC Cytotoxicity within the assay endpoint names), cells were plated (75,000/well in a 96-well plate) and then chemical samples added for 1 h before addition of activators, SEB and TSST-1 (20 ng/mL final concentration each). Cells were incubated for 90 h. Then, Alamar Blue (20 uL/well) (Invitrogen, Cat DAL1100) was added for 6 h, and the plates were read with a fluorescence microplate reader at 546/580 nm (excitation/emission). For PBMC proliferation, cells were plated and activated as above but incubated for only 16 h prior to addition of Alamar Blue. Plates were read after 6 h.
Structure (SMILES),AC50,outcome
CCCCCCCCCCCC#N,30.8 µM (active),–
O=C(CCl)c1ccccc1,4.58 µM (active),–
[Cd+2].[Cl-].[Cl-],13.1 µM (active),inactive
O=c1c2ccccc2c(=O)c2c1cc(Cl)c1[nH]c3c([nH]c12)c(Cl)cc1c(=O)c2ccccc2c(=O)c13,–,inactive
O=C1C(Cl)=C(Cl)C(=O)C(Cl)=C1Cl,15.1 µM (active),–
CC(C)CCCCCCCOP(=O)(Oc1ccccc1)Oc1ccccc1,11.3 µM (active),–
COCC(=O)N(c1c(C)cccc1C)N1CCOC1=O,–,inactive
Oc1ccc(C2(c3ccc(O)cc3)c3ccccc3-c3ccccc32)cc1,12.1 µM (active) and 10.1 µM (active),–
O=c1[nH]c(Cl)c(Cl)cc1Cl,–,inactive
N#CCCCCC#N,–,inactive
C=CC(=O)OCC(CC)CCCC (centres undefined),–,inactive
COC(C)(C)CCC[C@H](C)C/C=C/C(C)=C/C(=O)OC(C)C,20 µM (active),–
CC(C)(C)C(=O)CCl,28.7 µM (active),–
O=[N+]([O-])c1ccc(Cl)cc1,–,inactive
Nc1ccc(-c2ccc(N)c(N)c2)cc1N,–,inactive
O=P1(NCCCl)OCCCN1CCCl (centres undefined),–,inactive
CCc1cc(C)cc(CC)c1-c1c(OC(=O)C(C)(C)C)n2n(c1=O)CCOCC2,–,inactive
O=[N+]([O-])C=Cc1ccccc1,5.97 µM (active),–
c1ccc(Nc2ccc3ccccc3c2)cc1,–,inactive

Structure (SMILES),AC50,outcome
CC(C)CCCCCCCOC(=O)c1ccccc1C(=O)OCCCCCCCC(C)C,–,inactive
CC1(C)[C@H](C(=O)O[C@H](C#N)c2cccc(Oc3ccccc3)c2)[C@@H]1C=C(Br)Br,–,inactive
CCC(C)c1cc([N+](=O)[O-])cc([N+](=O)[O-])c1OC(=O)C=C(C)C (centres undefined),7.46 µM (active),–
CC(=O)/C=C/c1ccccc1,20 µM (active),–
CC(C)(c1cc(Cl)c(O)c(Cl)c1)c1cc(Cl)c(O)c(Cl)c1,17.3 µM (active),–
O=C1C=CC(=O)C=C1,12.3 µM (active) and 20 µM (active),–
C=CCN(CC=C)C(=O)C(Cl)Cl,–,inactive
CCCOC(=O)c1ccccc1C(=O)OCCC,–,inactive
Clc1ccc(-c2ccccc2)cc1,–,inactive
CNC(=O)Oc1cc(C)c(SC)c(C)c1,20 µM (active),–
CC(C)(C)C(O)C(Oc1ccc(-c2ccccc2)cc1)n1cncn1 (centres undefined),–,inactive
O=C(O)CCCc1ccc(N(CCCl)CCCl)cc1,20 µM (active),–
O=S(=O)(c1ccccc1)c1ccccc1,–,inactive
COc1ccc(CO)cc1,–,inactive
CCCC[N+](CCCC)(CCCC)CCCC,–,inactive
CC(C)COP(=O)(OCC(C)C)OCC(C)C,–,inactive
Oc1cc(Cl)ccc1Cl,–,inactive
O=[N+]([O-])O,–,inactive
Cc1ccc(OP(=O)(Oc2ccc(C)cc2)Oc2ccc(C)cc2)cc1 (tested in a mixture with another compound),7.66 µM (active),–
